TRPM1 prom inh = inhibitors of MITF-dependent TRPM1 promoter reporter, primary screen, cell-based, SK-MEL-5, single point, luciferase | SK-MEL-5 TRPM1 promoter luciferase, 24 h | inhibition, % at 12.5 µM | actives 0.83% (n = 330,000);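 active means mean inhibition across replicates of 60% or more, whatever share of single replicates reaches that level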
CF NFkB inh = inhibitors of PAF-induced NF-kB signaling, primary screen, cell-based, GFP fluorescence, uHTS; KKLEB NF-kB-GFP reporter, GFP fluorescence overnight; inhibition, % at 5 µM; AID 588850, 2011; actives 0.86% (n = 360,000);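 active means at least 50% inhibition at 5 µM, scaled per plate between neutral and stimulator controls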;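 further: PAF is a Pseudomonas aeruginosa culture filtrate used as stimulus; plate controls were PAF-stimulated DMSO wells for no effect and unstimulated DMSO wells for full effect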
Peg3 promoter = Peg3 promoter-driven luciferase inhibitors, primary screen, cell-based, HeLa, luciferase luminescence; HeLa PEG-Prom luciferase reporter, overnight; actives 1.7% (n = 360,000); AID 588405, 2011; inhibition, % at 20 µM;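 active means inhibition of at least 50% at 20 µM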
HIF-2a inh = HIF-2a reporter inhibitors, primary screen, luminescence, 786-0 RCC cells; 786-0 RCC cells HIF-2a reporter, luciferase luminescence, overnight; inhibition, % at 18.8 µM; actives 0.72% (n = 360,000); AID 624352, 2012;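 active means inhibition of the luminescence signal of 40% or more relative to plate controls, in a single-dose primary screen at 18.75 µM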
ABHD5-PLIN5 inh = ABHD5-PLIN5 interaction inhibitors, primary screen, cell lysate, split luciferase complementation, luminescence | Perilipin-5 (Homo sapiens) + 1-acylglycerol-3-phosphate O-acyltransferase ABHD5 (Homo … | Split G. princeps luciferase complementation, 4 h | inhibition, % at 4 µM | actives 0.78% (n = 360,000) | AID 602281, 2012;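 active means inhibition above the mean inhibition across every tested compound plus 3 SD, cut at about 22% in these data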;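 further: 0% = DMSO only wells and the 100% control is not disclosed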
Target sequence (Q00G26 whole entry, looked up): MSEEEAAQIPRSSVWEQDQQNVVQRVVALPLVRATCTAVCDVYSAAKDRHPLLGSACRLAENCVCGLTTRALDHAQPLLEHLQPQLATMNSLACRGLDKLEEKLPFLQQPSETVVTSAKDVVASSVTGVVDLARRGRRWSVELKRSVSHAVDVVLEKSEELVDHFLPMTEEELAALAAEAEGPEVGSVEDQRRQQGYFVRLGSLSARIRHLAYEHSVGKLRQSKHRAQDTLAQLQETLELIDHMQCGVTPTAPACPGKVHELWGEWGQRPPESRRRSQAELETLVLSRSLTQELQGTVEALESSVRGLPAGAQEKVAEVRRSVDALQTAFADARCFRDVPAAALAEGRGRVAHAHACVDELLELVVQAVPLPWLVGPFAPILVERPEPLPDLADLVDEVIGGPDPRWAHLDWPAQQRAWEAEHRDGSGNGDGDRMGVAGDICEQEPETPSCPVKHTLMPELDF
Target sequence (Q8WTS1 whole entry, looked up): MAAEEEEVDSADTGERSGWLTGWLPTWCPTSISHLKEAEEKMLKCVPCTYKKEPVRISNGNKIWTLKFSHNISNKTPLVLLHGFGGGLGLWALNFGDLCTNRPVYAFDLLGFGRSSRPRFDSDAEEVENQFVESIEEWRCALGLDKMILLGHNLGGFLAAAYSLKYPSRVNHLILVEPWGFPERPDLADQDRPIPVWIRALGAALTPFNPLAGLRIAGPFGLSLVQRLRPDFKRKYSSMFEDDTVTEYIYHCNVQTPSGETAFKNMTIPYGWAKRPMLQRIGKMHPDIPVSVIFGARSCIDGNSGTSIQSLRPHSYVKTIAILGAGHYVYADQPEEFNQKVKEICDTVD
KKLEB tox = cytotoxicity in KKLEB CF airway cells, primary screen, cytotoxicity control for CF NF-kB inhibitor project, cell-based, uHTS, fluorescence assay plates. actives 0.36% (n = 360,000). activity change (cytotoxicity), % at 5 µM. KKLEB CF airway cells viability, ATPlite luminescence, overnight; hits give low values; cells stimulated with P. aeruginosa culture filtrate;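 active means corrected activity change at or below -50% at 5 µM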
ABHD5 PLIN5 conf = ABHD5-PLIN5 interaction inhibitors, confirmation, biochemical, luminescence | shares compounds with ABHD5-PLIN5 inh | actives 67% (n = 2,200) | AID 651612, 2012 | inhibition, % at 4 µM; in the data active means inhibition above about 23%;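 further: 0% = DMSO vehicle wells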
HNF4 counter = HNF4 dimerization inhibitors, counter-screen for ABHD5-PLIN5 interaction inhibitor project, biochemical, split-luciferase complementation, luminescence; actives 77% (n = 2,200); AID 651674, 2012; inhibition, % at 4 µM; shares compounds with ABHD5-PLIN5 inh;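 active means mean inhibition across replicate wells exceeding the computed hit threshold, cut at about 13% in these data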;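 further: light from luciferase halves that rejoin when HNF4 fusion proteins dimerize; 0% = DMSO only wells and the 100% control is not given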
Starred values were filed as active, the others as inactive; . = not tested or not shown. The list is not random: actives were taken first. Their share in the collection is about 3.1%.

SMILES	TRPM1 prom inh	CF NFkB inh	Peg3 promoter	HIF-2a inh	ABHD5-PLIN5 inh	KKLEB tox	ABHD5 PLIN5 conf	HNF4 counter
COc1ccc(NC(=O)C(c2ccnc3ccccc23)n2c(=O)c(-c3ccco3)nc3ccccc32)cc1 (stereo not given)	.	.	.	-2	36*	.	25*	6
c1ccc2c(-c3cc(C4CCNCC4)[nH]n3)cccc2c1	-17	13	15	16	13	-3	.	.
NS(=O)(=O)c1ccc(NC(=O)COC(=O)CCCN2C(=O)c3cccc4cccc(c34)C2=O)cc1	-6	-1	0	9	-5	-7	.	.
Cc1ccc(S(=O)(=O)CC(CN2CCOCC2)N2CCOCC2)cc1 (stereo not given)	16	-11	6	9	-1	13	.	.
C#CC[N+](C)(C)CCCCCCCCCCCC	72*	46	87*	39	23*	-43	16	6
CCc1nc2c(OCCOc3ccccc3)cccn2c1N(C)C(=O)C1CC1	.	-11	9	18	7	6	.	.
O=C(O)c1cccc(Nc2cc(Cl)c3nonc3c2[N+](=O)[O-])c1	-16	5	19	9	29*	-7	58*	95*
Cc1cccc(/C=C/C(=O)c2ccc(NC3=NCCCS3)cc2)c1	1	36	19	33	52*	-19	79*	61*
Cc1ccc(-c2csc(N3CCN(CCCn4c(C(F)(F)F)nc5ccccc54)CC3)n2)cc1	23	14	15	-13	-12	-5	.	.
Nc1nc(Sc2ccc([N+](=O)[O-])c3nonc23)c2[nH]cnc2n1	82*	-19	67*	38	53*	-7	83*	110*
C#CCNC(=O)C1=C[C@H](C2CCCCC2)[C@@H](CCCO)[C@H](OCC)O1	0	5	-8	11	101*	0	3	1
O=C(O)c1ccccc1Nc1cc(Cl)c2nonc2c1[N+](=O)[O-]	10	-12	14	18	29*	1	80*	95*
Cc1ccc(-c2csc3nc(C)n(-n4c(C)ccc4C)c(=O)c23)o1	0	3	17	-1	52*	4	25*	54*
COc1ccc(C(=O)Cn2nc(CNc3ccc(Br)cc3)[n+]3c2CCCCC3)cc1	30	16	8	19	37*	-12	23*	14*
CC(S(=O)(=O)c1ccccc1)S(=O)(=O)c1ccccc1	.	-8	-5	6	-3	-8	.	.
CCOc1ccc(C(=O)NCCC(=O)N2CCC3(CC2)NCCc2[nH]cnc23)cc1OCC	-3	-12	-8	9	-1	0	.	.
CCN(CC(=O)Nc1c(F)cccc1F)C(=O)CSCC(=O)Nc1ccc(OC)cc1	-4	-3	-8	6	26*	-1	3	-5
N#Cc1cnn2ccc(-c3cc(N4CCOCC4)ccc3[N+](=O)[O-])nc12	0	16	-11	19	4	-5	.	.
Cc1ccc(/C=C2\C(=O)Nc3ccccc32)o1	-9	-51	-68	-88	24*	15	8	40*
COC(=O)c1ccc(N2CCS(=O)(=O)CC2)cc1	-4	0	10	9	1	4	.	.
O=C1c2ccccc2C(=O)N1Nc1ccccc1	1	-3	3	16	0	3	.	.
O=C(Cn1sc2ccccc2c1=O)Nc1ccc(Cl)cc1	.	42	2	-10	62*	-10	83*	118*
CCOc1cccc(/C=N/NC(=O)c2cccnc2)c1O	30	-4	30	-15	3	8	.	.
CCOc1ccc(NC(=O)Nc2ccc3c(c2)N(C)C(=O)CS3)cc1	-11	17	3	-10	0	9	.	.
CC(C)CN(C(=O)CN1C(=O)C2CCCCC2C1=O)c1c(N)n(Cc2ccccc2)c(=O)[nH]c1=O (stereo not given)	-2	1	0	15	-4	-3	.	.
SMILES	TRPM1 prom inh	CF NFkB inh	Peg3 promoter	HIF-2a inh	ABHD5-PLIN5 inh	KKLEB tox	ABHD5 PLIN5 conf	HNF4 counter
CSc1ncccc1C(=O)OCC(=O)NC1CCC(C)CC1 (stereo not given)	-15	21	-14	-4	-6	3	.	.
O=[N+]([O-])/C=C\c1ccc(N2CCCC2)c(F)c1	94*	-21	101*	46*	64*	-12	98*	100*
NC1=C([N+](=O)[O-])C(c2ccc3c(c2)OCO3)C2=C(CCCC2=O)O1 (stereo not given)	-4	-8	3	8	-1	-2	.	.
COC(=O)c1cc2c(s1)-c1ccccc1OC2	-12	-48	-77	-124	-7	14	.	.
COc1ccc(C(=O)NCCNc2nc3cc(C)cc(C)c3cc2C#N)cc1	.	.	.	-12	-1	.	.	.
O=C(NCc1ccccc1)C(c1ccncc1)n1c(=O)c(-c2ccco2)nc2ccccc21 (stereo not given)	.	.	.	-21	36*	.	31*	14*
CC(C)(C=O)C1=CC(=O)c2ccccc2C1=O	39	-12	108*	42*	34*	-1	81*	103*
Cc1cccc(S(=O)(=O)NC(=O)C2(C)CCN2C(=O)Cc2cc(F)ccc2F)c1 (stereo not given)	.	2	-2	5	2	-2	.	.
CCN(CC)C(=O)Cn1cc(C(=O)C(=O)NCc2ccccn2)c2ccccc21	0	16	-18	-5	-2	-12	.	.
CCOC(=O)c1c(-c2ccc(C)o2)csc1NC(=O)CSc1ncn[nH]1	10	34	11	16	44*	10	12	52*
CCN(c1ccccc1)S(=O)(=O)c1cc(C(=O)NCc2ccco2)ccc1C	-5	38	11	-14	27*	-6	13	14*
CC1=NNC(=O)/C1=C\c1cn(-c2ccccc2)nc1-c1cccs1	98*	112*	115*	94*	37*	-25	100*	102*
Cc1ccc(C(=O)Nc2cccc(N3C(=O)C4CCC(C)CC4C3=O)c2)cc1 (stereo not given)	1	-30	-33	-54	-10	27	.	.
N#CC1=C(N)NC(=S)C(C(N)=O)C1c1ccc([N+](=O)[O-])cc1 (stereo not given)	12	-8	-6	15	52*	4	-35	-17
N/C(CSc1ncccc1C(F)(F)F)=N\O	-3	-8	4	11	-7	4	.	.

Compound activity: PubChem BioAssay, several laboratories
